The test system of test [1] is Human papillomavirus type 1a protein E7 (residues 44-93). In words: small molecules binding HPV E7 44-93 – biochemical, small-molecule microarray, residues 44-93, 635 nm fluorescence, primary screen (AID 1108).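 Also: E7 fragment applied at 1 µg/mL in TBST for 1 h at 4 C; score combines spot fluorescence with its signal to noise ratio.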 Conditions: fluorescence 635 nm, higher = more signal.
A short description of test [2]: hepatitis C replication reporter changes, two-sided – Huh7 cells, luciferase reporter, HCV replication inhibitor project, primary screen (AID 1109).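 Also: huh7 hepatoma cells harbouring a luciferase neomycin HCV replicon reporter; luciferase luminescence as measure of HCV replicon replication; test concentration not given here.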 Conditions: Huh7 HCV replicon luciferase reporter, 48 h; higher = more signal. (A reporter such as luciferase makes a cellular process visible.)
The target of test [3] is Left-right determination factor 2 (Homo sapiens) (UniProt O00292). In words: small molecules binding LEFTY2 protein – biochemical, small-molecule microarray, 635 nm fluorescence scan, primary screen (AID 1110). Particulars: higher = more signal.
Sequence of Left-right determination factor 2 (Homo sapiens) (O00292 whole entry, looked up): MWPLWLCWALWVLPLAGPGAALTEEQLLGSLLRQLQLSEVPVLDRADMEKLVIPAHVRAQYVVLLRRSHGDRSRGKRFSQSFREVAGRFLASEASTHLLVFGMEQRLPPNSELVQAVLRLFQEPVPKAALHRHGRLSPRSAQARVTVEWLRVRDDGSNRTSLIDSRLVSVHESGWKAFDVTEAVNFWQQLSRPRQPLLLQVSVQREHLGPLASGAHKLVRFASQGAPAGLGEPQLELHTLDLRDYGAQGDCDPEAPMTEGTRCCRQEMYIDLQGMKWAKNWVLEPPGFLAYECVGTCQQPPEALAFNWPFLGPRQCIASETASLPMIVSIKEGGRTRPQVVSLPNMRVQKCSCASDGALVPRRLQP
The target of test [4] is Calmodulin-1 (Homo sapiens) (UniProt P0DP23). In words: small molecules binding calmodulin-1 with EGTA – biochemical, small-molecule microarray, Cy5-labelled CALM1, profiling panel (AID 1111).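 Also: labelled calmodulin applied in Tris saline Tween buffer holding calcium plus EGTA and DTT.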 Conditions: Cy5-CALM1 binding fluorescence, higher = more signal.
Test [5] shares this target. In words: small molecules binding Ca-loaded calmodulin-1 – biochemical, small-molecule microarray, Cy5-labelled CALM1, plus calcium, artefact control for SMM control-protein annotation, profiling panel (AID 1112).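 Also: score merges spot fluorescence with signal to noise from triplicate slides.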 Particulars: Cy5-CALM1 binding fluorescence, higher = more signal.
Test [6] in a line: probe aWnt5a binding to arrayed compounds – biochemical, biotinylated probe, 635/667 nm fluorescence, primary screen (AID 1113).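 Also: score merges 667 nm fluorescence intensity with signal-to-noise per printed feature.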 Conditions: small-molecule microarray, higher = more signal.
The nature of test [7]: probe aShh binding to arrayed compounds – biochemical, biotinylated probe, 635/667 nm fluorescence, primary screen (AID 1114).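 Also: probe is biotin-labelled aShh protein from a stem cell growth factor screen; measures binding of labelled protein to compounds printed on the slide; score merges feature fluorescence at 667 nm with signal-to-noise.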 Conditions: small-molecule microarray, higher = more signal.
A short description of test [8]: probe aNog binding to arrayed compounds – biochemical, biotinylated probe, 635/667 nm fluorescence, primary screen (AID 1115).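 Also: probe is biotinylated aNog protein used at 0.15 µg/mL for 1 h at 4 C; z-score combines 667 nm fluorescence of each spot with its signal to noise.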 Conditions: small-molecule microarray, higher = more signal.
Test [9] deals with Torsin-1A-interacting protein 1 (Homo sapiens) (UniProt Q5JTV8). In words: compound microarray binding of lysate hLAP1 – cell lysate, small-molecule microarray, COS7 lysate, 635/667 nm fluorescence, primary screen (AID 1116). Conditions: 635 nm fluorescence, higher = more signal.
Sequence of Torsin-1A-interacting protein 1 (Homo sapiens) (Q5JTV8 whole entry, looked up): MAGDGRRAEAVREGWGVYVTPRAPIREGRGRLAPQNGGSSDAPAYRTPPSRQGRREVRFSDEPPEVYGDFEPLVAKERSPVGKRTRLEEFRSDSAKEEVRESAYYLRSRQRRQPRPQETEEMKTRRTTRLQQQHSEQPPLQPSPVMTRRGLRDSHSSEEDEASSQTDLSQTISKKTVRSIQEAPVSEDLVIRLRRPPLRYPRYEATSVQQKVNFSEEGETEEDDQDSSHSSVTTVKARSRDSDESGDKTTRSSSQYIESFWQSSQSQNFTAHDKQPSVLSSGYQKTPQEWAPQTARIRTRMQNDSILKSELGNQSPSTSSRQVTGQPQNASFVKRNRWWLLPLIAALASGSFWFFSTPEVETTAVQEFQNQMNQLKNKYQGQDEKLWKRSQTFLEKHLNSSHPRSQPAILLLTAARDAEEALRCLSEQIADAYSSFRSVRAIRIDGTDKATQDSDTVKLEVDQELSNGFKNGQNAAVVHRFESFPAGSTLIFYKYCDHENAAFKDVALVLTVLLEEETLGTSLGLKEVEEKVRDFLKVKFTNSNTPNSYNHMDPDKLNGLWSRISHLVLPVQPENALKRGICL
The target of test [10] is Alpha-bungarotoxin (Bungarus multicinctus) (UniProt P60615). In words: compounds binding labelled alpha-BTX control protein – biochemical, small-molecule microarray, Alexa647 label, 635/667 nm fluorescence, artefact control for SMM control protein annotation, profiling panel (AID 1117). Conditions: alpha-BTX-A647 binding fluorescence, higher = more signal.
Sequence of Alpha-bungarotoxin (Bungarus multicinctus) (P60615 whole entry, looked up): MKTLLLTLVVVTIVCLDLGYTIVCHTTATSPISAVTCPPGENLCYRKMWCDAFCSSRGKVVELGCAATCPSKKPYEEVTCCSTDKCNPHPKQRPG
For the next test, the target named is Albumin (Bos taurus) (UniProt P02769). In words: compounds binding labelled BSA control protein – biochemical, small-molecule microarray, Alexa647 label, 635/667 nm fluorescence, artefact control for SMM control protein annotation, profiling panel (AID 1118).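 Also: score merges 667 nm emission intensity and signal-to-noise per printed compound spot.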 Conditions: BSA-A647 binding, fluorescence 635 nm, higher = more signal.
Sequence of Albumin (Bos taurus) (P02769 whole entry, looked up): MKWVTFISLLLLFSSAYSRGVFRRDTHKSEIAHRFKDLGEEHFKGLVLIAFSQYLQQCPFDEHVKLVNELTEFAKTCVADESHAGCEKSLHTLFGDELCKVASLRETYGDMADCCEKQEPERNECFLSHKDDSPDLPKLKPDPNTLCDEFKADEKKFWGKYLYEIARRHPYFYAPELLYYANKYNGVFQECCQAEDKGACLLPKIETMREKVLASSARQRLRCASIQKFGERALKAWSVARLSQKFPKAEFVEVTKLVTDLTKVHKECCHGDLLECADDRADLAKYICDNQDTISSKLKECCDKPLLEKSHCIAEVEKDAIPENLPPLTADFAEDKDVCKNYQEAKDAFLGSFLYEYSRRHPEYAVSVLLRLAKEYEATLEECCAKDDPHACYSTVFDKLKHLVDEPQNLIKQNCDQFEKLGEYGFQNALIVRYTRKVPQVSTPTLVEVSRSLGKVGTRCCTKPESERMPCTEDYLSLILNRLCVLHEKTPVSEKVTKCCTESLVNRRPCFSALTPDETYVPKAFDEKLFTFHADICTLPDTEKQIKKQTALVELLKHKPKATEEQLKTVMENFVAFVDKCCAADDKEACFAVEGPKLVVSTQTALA
Test [11] in a line: probe aXIP binding to arrayed compounds – biochemical, NeuroSMM set, 635/667 nm fluorescence, primary screen (AID 1119).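 Also: probe is the protein aXip251-270 applied at 1 µg/mL to compound-printed slides; binding of probe to printed compounds measured as 667 nm fluorescence plus signal to noise.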 Conditions: small-molecule microarray, higher = more signal, called active from +8 up or from −8 down.
Test [12] in a line: probe aNOTCH3 binding on compound microarray – biochemical, small-molecule microarray, 635/667 nm fluorescence, primary screen (AID 1120).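 Also: probe is a biotin-tagged antibody raised against NOTCH3 rather than NOTCH3 protein; score merges spot fluorescence near 667 nm with spot signal to noise.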 Particulars: higher = more signal.
A short description of test [13]: probe aNOTCH2 binding on compound microarray – biochemical, small-molecule microarray, 635/667 nm fluorescence, primary screen (AID 1121).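 Also: score merges feature fluorescence read at 667 nm with its signal to noise.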 Particulars: higher = more signal.
In test [14] the target is Carbonic anhydrase 2 (Homo sapiens) (UniProt P00918). Nature of the test: compounds binding carbonic anhydrase 2 – biochemical, small-molecule microarray, Alexa647-labelled CAII, profiling panel (AID 1122). Particulars: CAII-A647 binding fluorescence, higher = more signal.
Test [15] is described as follows: COS7 lysate on small-molecule microarray, probe aHis, 635 nm (AID 1123).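 Also: z-score combines 667nm fluorescence intensity with signal-to-noise per printed compound spot.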 Particulars: COS7 cell lysate, fluorescence, higher = more signal.
Test [16] is described as follows: probe aLAP1 signal on lysate-treated microarray – cell lysate, small-molecule microarray, COS7 lysate, primary screen (AID 1124).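 Also: lysate comes from COS7 cells expressing LAP1 and is applied at 0.3 µg/mL; score merges spot fluorescence near 667 nm with signal-to-noise over triplicate slides.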 Particulars: probe aLAP1, fluorescence, higher = more signal.
The test system of a further test is Sam68 (KHDRBS1). In words: compounds binding KHDRBS1 protein – biochemical, small-molecule microarray, 635 nm fluorescence, primary screen (AID 1125).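 Also: score merges 667 nm channel intensity with signal to noise over triplicate slides.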 Particulars: higher = more signal.
Test [17] relates to Chordin-like protein 2 (CHRDL2). Nature of the test: compounds binding chordin-like 2 – biochemical, small-molecule microarray, 635 nm fluorescence, primary screen (AID 1126).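 Also: printed compound slides probed with Chrdl2 protein at 4 µg/mL for 1 h at 4 C; score merges 667 nm emission intensity with signal to noise over three replicate slides.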 Particulars: fluorescence 635 nm, higher = more signal.
For test [18], the target named is Concanavalin-A (Canavalia ensiformis) (UniProt P02866). In words: compounds binding concanavalin A lectin – biochemical, small-molecule microarray, Alexa647 label, 635 nm, artefact control for SMM control protein annotation, primary screen (AID 1127).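 Also: z combines 667 nm emission intensity with signal-to-noise across three replicate slides.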 Particulars: ConA-A647 binding fluorescence, higher = more signal.
Sequence of Concanavalin-A (Canavalia ensiformis) (P02866 whole entry, looked up): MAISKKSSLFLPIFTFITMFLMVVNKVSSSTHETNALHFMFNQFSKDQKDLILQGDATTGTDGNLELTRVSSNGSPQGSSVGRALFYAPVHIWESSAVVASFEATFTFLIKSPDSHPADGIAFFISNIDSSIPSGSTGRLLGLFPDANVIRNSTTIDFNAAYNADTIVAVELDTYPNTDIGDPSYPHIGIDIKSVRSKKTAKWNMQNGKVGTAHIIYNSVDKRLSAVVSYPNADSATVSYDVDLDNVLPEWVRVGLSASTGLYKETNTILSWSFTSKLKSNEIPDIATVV

Activity calls are given as the source filed them.

Consider `COc1cc(CO)cc(I)c1O[C@H]1C=C(C(=O)NCCO)C[C@@H](N(C(=O)c2cc3ccccc3oc2=O)C2CCCCCC2)[C@@H]1O`, for which the composite z-score in test [1] was -0.914; in test [3], -0.0138; in test [4] it was -0.23; in test [5] it was -0.769; in [6] it was -0.096; in test [7] it was -0.349. In addition, the composite z-score in [8] is -0.267; in test [9], 0.155; in test [10], -0.29; with Albumin (Bos taurus), 0.179; in [12] it was 0.0084; in test [13], -0.0282. The composite z-score was -0.177 in test [14]; -0.149 in [15]; 0.0826 in [16]; 0.0348 with Sam68 (KHDRBS1); 0.13 in test [17]; 0.66 in test [18]. For the same compound, the z-score in [2] is -0.469. The composite Z-score in [11] was -0.161 (inactive).

On to `COC(=O)C(CC#Cc1ccc2c(c1)[C@]1(C(=O)N2)[C@H](c2ccccc2OCCO)N2[C@H](c3ccccc3)[C@H](c3ccccc3)OC(=O)[C@H]2[C@@H]1C(N)=O)C(=O)OC`, for which the composite z-score in test [1] is 0.599; in test [3], -0.0862; in [4] it was 1.33; in test [5], 0.116; in test [6], 0.349; in [7] it was 0.679. Also, the composite z-score worked out at 2.29 in test [8]; 1.21 in test [9]; 2.45 in test [10]; 0.468 with Albumin (Bos taurus); 0.631 in test [12]; 0.25 in test [13]. The composite z-score in [14] is 0.672; in [15], 2.09; in test [16], 0.493; in the test on Sam68 (KHDRBS1), 0.519; in test [17] it was 0.0031; in [18], 0.736. The z-score in test [2] was -2.95. Besides, the composite Z-score in [11] is 0.389 (inactive).

With `C=C(CCCC)/C(=C/C[C@@H](OC(C)=O)c1cccc(OCCO)c1)c1cnc2ccccc2c1`, the composite z-score in [1] is 0.571; in test [3], 0.257; in test [4], -0.18; in test [5], -0.387; in test [6], -0.124; in test [7], -0.0709. Moreover, the composite z-score in test [8] was 0.123; in test [9], 0.314; in test [10] it was 1.07; in the test with Albumin (Bos taurus) it was 0.0156; in test [12], 0.0141; in test [13], -0.124. The composite z-score was 0.687 in [14]; 0.366 in [15]; -0.0843 in [16]; 0.788 in the test with Sam68 (KHDRBS1); 0.777 in [17]; 0.606 in test [18]. Also, the z-score in [2] is -1.32. Besides, the composite Z-score in test [11] was 0.785 (inactive).

On to `CC(C)(C)OC(=O)CC[C@]1(C(N)=O)N=C(c2ccc(OCCCO)cc2)O[C@H]1c1ccccc1`, for which the composite z-score was -0.0059 in [1]; -0.23 in test [3]; 2.64 in [4]; 1.66 in [5]; 0.116 in [6]; 0.707 in [7]. In addition, the composite z-score in test [8] worked out at 1.36; in test [9] it was 3.07; in test [10], 2.12; with Albumin (Bos taurus), 0.963; in test [12], 0.405; in test [13] it was 0.133. For the same compound, the composite z-score in test [14] is 0.848; in test [15], 3.21; in test [16] it was 0.834; in the test on Sam68 (KHDRBS1), 1.25; in test [17] it was -1.34; in test [18] it was 0.32. The compound further showed a z-score in test [2] of 0.666. Further, in test [11], the composite Z-score is 0.0933 (inactive).

Turning to `COCCCNC(=O)[C@@]1(Cc2ccccc2)N=C(c2ccc(OCCCO)cc2)O[C@H]1c1ccccc1CN=[N+]=[N-]`, the composite z-score amounted to 0.596 in [1]; 0.0508 in test [3]; 2.14 in test [4]; 0.451 in test [5]; 0.0445 in test [6]; 0.496 in test [7]. Further, the composite z-score was 1.36 in test [8]; 2.35 in test [9]; 2.23 in [10]; 0.884 in the test with Albumin (Bos taurus); 0.217 in test [12]; 0.253 in [13]. Moreover, the composite z-score in test [14] is 0.752; in test [15] it was 2.78; in test [16] it was 0.982; with Sam68 (KHDRBS1), 1.32; in test [17], -1.1; in test [18], 1.12. For the same compound, the z-score in test [2] is -2.86. In addition, the composite Z-score in test [11] was 0.294 (inactive).

The values above are taken from PubChem BioAssay.
